Most compounds without a hit are left out; they make up all but 21% or so of the library.
SARS PLP yeast: SARS-CoV PLP inhibition in yeast; Potency, µM (highest dose often 32.9 µM), without a hit: at the highest dose activity, positive = growth rescue, actives largely listed as activators; actives 0.19% (n = 330,000); S. cerevisiae expressing SARS-CoV PLpro, growth rescue; note: potency is the fitted concentration of half-maximal effect; 0% is about no effect; nearly all actives have a fitted effect of over 55% in size
Pf growth 48h: inhibits P. falciparum growth in the first generation, 48 h; AID 504832; Potency, µM (top dose mostly 28.7 µM), for the others: at the highest dose activity change, negative = inhibition, hits mostly inhibitors; actives 5.9% (n = 310,000); P. falciparum luciferase growth in erythrocytes, 48 h; active = well fitted inhibition curve with a large enough effect; inconclusive = small, poorly fitted or top-dose-only effect, or another doubt; inactive = no such curve, though single readings can be large or run the other way; note: potency is the fitted concentration of half-maximal effect; % is set by controls: 0 for no effect and ±100 for the full control effect
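Compounds are pin-transferred into medium, infected erythrocytes (2% hematocrit, 0.1% parasitemia final) are added, and plates sit one parasite generation at 37 C in 5% CO2. Detection reagent is then added and luminescence measured.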
NS1 inh: blocks influenza NS1 protein function; Potency, µM (highest dose often 46.1 µM), for the others: at the top dose activity, positive = more growth; actives 0.4% (n = 270,000); AID 2326; note: potency is the fitted concentration of half-maximal effect; actives are rising curves; nearly all actives have a fitted effect of over 50% in size
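A cell-based growth assay was used: compounds that relieve NS1-induced slow growth of budding yeast raise OD600. Assay medium was yeast nitrogen base with ammonium sulphate and -URA supplement, pH 6.0, with 2% galactose.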
Shiga inhibitor: blocks Shiga toxin action in Vero cells; Vero cells, Shiga toxin protein synthesis inhibition reporter; inhibition, % at 38.7 µM; actives 9.2% (n = 290,000); AID 2315; in the data active = inhibition mostly above about 28%, no sharp cut-off; inactive = mostly below about 43%; note: 0% is about no effect
CHX counter: counter-screen hit for Shiga toxin inhibitors, cycloheximide; actives 12% (n = 300,000); AID 2314; max response, %; cell reporter, cycloheximide protein synthesis inhibition counterscreen; in the data active = max response mostly above about 13%, no sharp cut-off; inactive = mostly below about 14%; note: read at 38.3 µM for the half of the compounds with a filed dose; 0% is about no effect
Pf growth 96h: P. falciparum growth inhibition at 96 hour, primary screen for plastid delayed-death inhibitors; P. falciparum luciferase reporter growth, 96 h; Potency, µM (highest dose often 28.7 µM), for the others: at the top dose activity change, negative = inhibition, usual class: inhibitors; actives 6.9% (n = 320,000); active = well fitted inhibition curve with a large enough effect; inconclusive = small, poorly fitted or top-dose-only effect, or another doubt; inactive = no such curve, though single readings can be large or run the other way; note: potency is the fitted concentration of half-maximal effect; % is set by controls: 0 for no effect and ±100 for the full control effect
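Two-generation exposure (96 h) targets delayed-death phenotype. Reporter parasites carrying integrated firefly luciferase, in red cells at 2% hematocrit and 0.05% parasitemia final, kept at 37 C, 5% CO2; luminescence loss indicates inhibition.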
An asterisk follows results filed as active; i = inactive; ? = inconclusive; · = no result given; [ ] = remark or other dose. Unless noted, calls come from the whole dose curve.

SMILES	SARS PLP yeast	Pf growth 48h	NS1 inh	Shiga inhibitor	CHX counter	Pf growth 96h
COc1ccc(C(C(=O)NC2CCCC2)N(C(=O)c2ccco2)c2ccc3c(c2)OCO3)cc1OC (configuration not stated)	-8%	?	-10%	18	-3	?
CCc1ccc(NC(=O)C(=O)NCCN2CCN(Cc3ccc([N+](=O)[O-])cc3)CC2)cc1	21%	26%	-3%	-4	11*	45%
Cc1ccc(OCc2ccc(C(=O)O)o2)c([N+](=O)[O-])c1	1%	40%	7%	22	13*	106%
CCn1c(SCc2ccccc2)nnc1-c1cccs1	-4%	9.3µM*	-21%	19	13	?
COc1ccc(/C=C/C(=O)OCC(=O)Nc2ccc3[nH]c(=O)[nH]c3c2)cc1OC	0%	19%	·	·	·	45%
Cc1cc(C)cc(-n2c(SCC(=O)NCc3ccc4c(c3)OCO4)nc3ccccc3c2=O)c1	4%	?	4%	-9	-3	?
Cc1cc(C(=O)CSc2nnc(Cc3ccccc3)o2)c(C)n1Cc1ccc2c(c1)OCO2	1%	9.3µM*	-6%	8	-1	?
Cc1nc(Nc2ccc(Cl)cc2Cl)sc1C(=O)Nc1ccccc1	-60%	?	5%	-7	-1	12µM*
Cc1ccc(S(N)(=O)=O)cc1NC(=O)/C=C/c1ccc2c(c1)OCO2	1%	38%	·	17	10	302%
CC(=O)C1=C(c2cccc([N+](=O)[O-])c2)N(C(C)=O)n2c(C)nnc2S1	-3%	?	·	12	18*	?
S=C(Nc1ccccc1)Nc1nccs1	-2%	?	-33%	99*	29*	7.4µM*
Nc1nonc1-n1nnc(C(=O)N/N=C/c2ccc3c(c2)OCO3)c1-c1ccccc1	1%	?	-6%	53	-2	?
COc1cc(CN(C2CCCCC2C)S(=O)(=O)c2ccc(S(=O)(=O)NC3CC3)cc2)cc(OC)c1OC (configuration not stated)	-6%	8.3µM*	26%	-12	-1	-22%
CCN(CC)CCCNc1nc(N)c([N+](=O)[O-])c(N2CCCCCC2)n1	12%	-6%	-5%	-17	-4	2.9µM*
CCNc1ccc(S(=O)(=O)N(C)C)cc1NCC(=O)Nc1ccc(F)c(Cl)c1	7%	?	-28%	-5	-3	?
CCCCN(C(=O)C1CC1)C1CCS(=O)(=O)C1 (configuration not stated)	4%	31%	·	·	·	59%
O=C1C(C=Nc2ccc(F)cc2)=C(O)c2ccccc21	-1%	90%	-2%	134*	61*	?
O=Cc1cn(CC(O)CN2CCCCC2)c2ccccc12 (configuration not stated)	0%	27%	2%	14	-1	?
CCCCNC(=O)CNC(=S)N(Cc1ccc(C)cc1)Cc1ccco1	-2%	?	·	3	-2	24%
CC[C@@H]1CCCCc2ccccc2[C@H](C(=O)C[C@H](O)CC(C)=O)OC1=O	-2%	·	·	·	·	·
O=C(Nc1ccc([N+](=O)[O-])cc1)c1ccccc1	-2%	107%	7%	73*	47*	?
CN(C(=O)CSc1nnc(Nc2ccccc2)s1)c1c(N)n(Cc2ccccc2)c(=O)[nH]c1=O	-5%	-20%	-4%	97	29*	·
O=C(C(=O)N1CCCCCC1)c1c[nH]c2ccccc12	-6%	-2%	-5%	13	1	-18%
COc1ccc(C(=O)NNC2=NCCCCC2)cc1	0%	13%	7%	-2	-3	21%
CN(CC(=O)N1CCCCC1)S(=O)(=O)c1cccc2nsnc12	0%	?	-5%	11	-5	?
SMILES	SARS PLP yeast	Pf growth 48h	NS1 inh	Shiga inhibitor	CHX counter	Pf growth 96h
Cc1ccc(NC(=O)c2cc(C)n(-c3ccccc3)c2C)cc1	-63%	-74%	9%	25	26*	-99%
O=C(O)c1ccccc1NN=C1CCCCC1	-1%	123%	-10%	110*	57*	119%
Cc1onc(-c2ccccc2Cl)c1C(=O)NC(=S)NCCc1ccccc1	-13%	-20%	24%	-5	-3	33%
COCCC1CCCCN1C(=O)c1ccc2nc(Cc3ccccc3F)oc2c1 (configuration not stated)	-10%	?	2%	97*	61*	5%
COc1ccccc1-n1c(SCC(N)=O)nnc1-c1ccccc1	-3%	-15%	-27%	-1	1	1.7µM*
Cc1ccc(/C=C2\SC(=S)N(CCC(=O)NCCCN3CCOCC3)C2=O)cc1	0%	-25%	-2%	25	14	?
O=C(N1CCN(c2ccccc2)CC1)C1(c2cccs2)CCOCC1	5%	-5%	4%	-5	1	-11%
CCC(CC)c1nnc(NC(=O)CCCN2C(=O)c3ccccc3C2=O)s1	-1%	12%	-2%	-31	-4	·
CC(C)(C)C#CC(CCc1ccccc1)OS(N)(=O)=O (configuration not stated)	-3%	?	11%	21	12*	?
COc1ccc(-c2noc(N3CCC(C(=O)NCc4ccccc4Cl)CC3)n2)cc1	-18%	?	9%	3	4	?
CCn1c(SCc2ccccc2)nnc1C1CCN(S(=O)(=O)c2ccc(OC)cc2)CC1	2%	?	-14%	-1	7	?
COc1ccc(CN2CCN(c3ccccc3)CC2)c(C)c1C	8%	·	-60%	-14	-3	-14%
O=C(c1ccc(-c2ccccc2)cc1)N1CCN(c2ccccc2)CC1	1%	62%	-3%	28	13*	17%
CC(=O)c1ccc(NC(=S)N2CCCC(CO)C2)cc1 (configuration not stated)	3%	17%	1%	51*	38*	63%
CCOc1ccc(S(=O)(=O)N2CCC(C(=O)Nc3cc(S(C)(=O)=O)ccc3Cl)CC2)cc1	3%	10µM*	·	·	·	?
O=C(O)C[C@H](NC(=O)CP(=O)(O)O)C(=O)O.[NH-][C@@H]1CCCC[C@@H]1[NH-].[Pt]	·	·	-8%	·	·	·
CCCCc1nc2cc(C(=O)N3CCN(c4nc(C)cnc4C)CC3)ccc2o1	-2%	-27%	-19%	70*	47*	1%
c1ccc(-n2ncc3c(NCc4cccs4)ncnc32)cc1	-13%	70%	-9%	52*	51*	88%
COc1ccc(-c2ccc(C3C4C=CCCC4(C)C(=O)N3Cc3ccccc3)c(F)c2)cc1 (configuration not stated)	·	·	·	-4	8	·
CC1CCN(S(=O)(=O)c2ccc(NC(=O)c3cccs3)cc2)CC1	-2%	4.7µM*	-13%	-1	-5	5%
O=C(/C=C/c1ccc2c(c1)OCO2)N1CCN(c2ccccc2F)CC1	-13%	-12%	-7%	-23	-1	65%
O=C(/C=C/c1c(Cl)cccc1Cl)N1CCOCC1	-1%	12%	-3%	·	15	2%
CCN(CC)CCN(Cc1cc2cc(C)ccc2[nH]c1=O)C(=S)Nc1ccccc1	0%	?	2%	-4	-4	34%
COc1ccc(CCNC(=O)c2sc3ccccc3c2Cl)cc1OC	-27%	-4%	-8%	-2	-8	137%
CCOC(=O)c1sc2nccc(N(C)C)c2c1N=CNOCc1c(F)cccc1Cl	-13%	·	-1%	35	25*	?

High-throughput results as filed in PubChem.
